Reference: PubChem BioAssay (EPA / NIEHS)
Calls of active or inactive are those of the source. The calls were made as follows: active = hit-call score of the fitted dose curve at least 0.9, where 1 is the maximum; inactive = score below 0.9.

Legend:
Conditions in all cases: mRNA level, 48 h; actives raise or lower the signal
[1] = read-out: Cytochrome P450 4A22 (Homo sapiens) (UniProt Q5TCH4); experiment: LTEA_HepaRG_CYP4A22: Life Technologies and Expression Analysis (LTEA) Assay for Cytochrome P450 4A22 (CYP4A22) using HepaRG (AID 2283495)
Method in brief: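 Cryopreserved HepaRG cells, plated and cultured 48 h, then switched to serum-free induction medium and treated 48 h (duplicates, up to 100 uM, half-log steps, 0.5% DMSO). Expression change of CYP4A22 was fitted bidirectionally against vehicle.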

[2] = read-out: Cytochrome P450 7A1 (Homo sapiens) (UniProt P22680); experiment: LTEA_HepaRG_CYP7A1: Life Technologies and Expression Analysis (LTEA) Assay for Cytochrome P450 7A1 (CYP7A1) using HepaRG (AID 2283496)
Method in brief: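 HepaRG cells plated 48 h, then switched to serum-free induction medium and exposed in duplicate for 48 h to 8-point half-log series from 100 uM in 0.5% DMSO. CYP7A1 mRNA by qRT-PCR (TaqMan), normalized to ACTB/GAPDH/POLR2A; bidirectional fit versus DMSO.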

[3] = read-out: Glutathione S-Transferase (GSTA2), GSTA2 (gene 2939); experiment: LTEA_HepaRG_GSTA2: Life Technologies and Expression Analysis (LTEA) Assay for Glutathione S-Transferase (GSTA2) using HepaRG (AID 2283497)
Method in brief: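 HepaRG, 48 h dosing, 8-pt half-log CRC from 100 uM, 0.5% DMSO vehicle, n=2; RNA → Fluidigm TaqMan qRT-PCR; GSTA2 vs ACTB/GAPDH/POLR2A; gain/loss fit vs DMSO.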

[4] = read-out: Glutamate-cysteine ligase catalytic (GCLC), GCLC (gene 2729); experiment: LTEA_HepaRG_GCLC: Life Technologies and Expression Analysis (LTEA) Assay for Glutamate-cysteine ligase catalytic (GCLC) using HepaRG (AID 2283498)
Method in brief: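 Read-out is GCLC transcript level by Fluidigm-based TaqMan qRT-PCR, normalized to three housekeeping genes and fitted in both directions relative to 0.5% DMSO. Human HepaRG cells received chemicals for 48 h, up to 100 uM.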

[5] = read-out: growth arrest and DNA damage 45 (GADD45G), GADD45G (gene 10912); experiment: LTEA_HepaRG_GADD45G: Life Technologies and Expression Analysis (LTEA) Assay for growth arrest and DNA damage 45 (GADD45G) using HepaRG (AID 2283499)
Method in brief: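 Human hepatic HepaRG line treated 48 h with chemicals (eight concentrations, half-log steps from 100 uM); transcript induction or repression of GADD45G scored by qRT-PCR versus DMSO vehicle.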

[6] = read-out: Glutamate-cysteine ligase regulatory (GCLM), GCLM (gene 2730); experiment: LTEA_HepaRG_GCLM: Life Technologies and Expression Analysis (LTEA) Assay for Glutamate-cysteine ligase regulatory (GCLM) using HepaRG (AID 2283500)
Method in brief: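 Cells were plated, cultured 48 h, switched to serum-free induction medium, then dosed in duplicate for 48 h at eight half-log concentrations up to 100 uM. RNA was then profiled by qRT-PCR; gain or loss versus DMSO was fitted.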

[7] = read-out: Glutathione S-transferase M3 (GSTM3), GSTM3 (gene 2947); experiment: LTEA_HepaRG_GSTM3: Life Technologies and Expression Analysis (LTEA) Assay for Glutathione S-transferase M3 (GSTM3) using HepaRG (AID 2283501)
Method in brief: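 Changes in GSTM3 expression, an oxidative-stress marker, were scored by bidirectional curve fitting against 0.5% DMSO vehicle. Human HepaRG cultures received chemicals for 48 h in duplicate, highest concentration 100 uM with half-log dilutions.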

[8] = read-out: Heat shock 70 kDa protein 1 (HSPA1A), gene 3303; experiment: LTEA_HepaRG_HSPA1A: Life Technologies and Expression Analysis (LTEA) Assay for Heat shock 70 kDa protein 1 (HSPA1A) using HepaRG (AID 2283502)
Method in brief: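 Readout is HSPA1A transcript level by microfluidic qRT-PCR, normalized to three housekeeping genes and analysed for gain or loss of signal relative to 0.5% DMSO. Human HepaRG cultures received test chemicals for 48 h at up to 100 uM.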

[9] = read-out: 3-Hydroxy-3-Methylglutaryl-CoA Synthase 2 (HMGCS2), HMGCS2 (gene 3158); experiment: LTEA_HepaRG_HMGCS2: Life Technologies and Expression Analysis (LTEA) Assay for 3-Hydroxy-3-Methylglutaryl-CoA Synthase 2 (HMGCS2) using HepaRG (AID 2283504)
Method in brief: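 Expression of HMGCS2 in human HepaRG liver cells is measured by qRT-PCR 48 h after dosing (highest 100 uM, half-log series, 0.5% DMSO). Values come from bidirectional concentration-response fitting with DMSO as baseline.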

HGF (gene 3082) = experiment: LTEA_HepaRG_HGF: Life Technologies and Expression Analysis (LTEA) Assay for Hepatocyte Growth Facto (HGF) using HepaRG (AID 2283505)
Method in brief: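 Gain or loss of HGF mRNA in human HepaRG liver cells after 48 h chemical exposure; eight concentrations up to 100 uM with 0.5% DMSO vehicle, quantified by TaqMan qRT-PCR.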

[10] = read-out: Insulin Like Growth Factor 1 (IGF1), IGF1 (gene 3479); experiment: LTEA_HepaRG_IGF1: Life Technologies and Expression Analysis (LTEA) Assay for Insulin Like Growth Factor 1 (IGF1) using HepaRG (AID 2283506)
Method in brief: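 HepaRG, plated 48 h, then switched to serum-free induction media; test chemical 8-pt half-log from 100 uM (0.5% DMSO), duplicate, 48 h. Lysis in RLT, TaqMan qRT-PCR, norm. ACTB/GAPDH/POLR2A. Bidirectional fit vs DMSO.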

[11] = read-out: Intercellular Adhesion Molecule 1 (ICAM1), ICAM1 (gene 3383); experiment: LTEA_HepaRG_ICAM1: Life Technologies and Expression Analysis (LTEA) Assay for Intercellular Adhesion Molecule 1 (ICAM1) using HepaRG (AID 2283507)
Method in brief: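 Gain or loss of transcript in HepaRG hepatic cells is quantified by qRT-PCR after 48 h chemical exposure (up to 100 uM, half-log steps), with DMSO as baseline.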

[12] = read-out: Insulin-like growth factor-binding protein 1 (IGFBP1), IGFBP1 (gene 3484); experiment: LTEA_HepaRG_IGFBP1: Life Technologies and Expression Analysis (LTEA) Assay for Insulin-like growth factor-binding protein 1 (IGFBP1) using HepaRG (AID 2283508)
Method in brief: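 mRNA induction or loss was quantified by qRT-PCR after 48 h chemical exposure of human HepaRG cells, with 0.5% DMSO as vehicle and baseline. Concentration-response over eight points up to 100 uM.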

[13] = read-out: Interleukin 6 (IL6), IL6 (gene 3569); experiment: LTEA_HepaRG_IL6: Life Technologies and Expression Analysis (LTEA) Assay for Interleukin 6 (IL6) using HepaRG (AID 2283509)
Method in brief: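 HepaRG, ~100,000 cells/well, 48 h pre-culture; serum-free induction medium; cmpd 8-pt half-log from 100 uM, 0.5% DMSO, duplicate, 48 h. Lysis in RLT, TaqMan qRT-PCR; gain or loss vs DMSO.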

[14] = read-out: Interleukin 6 Receptor (IL6R), IL6R (gene 3570); experiment: LTEA_HepaRG_IL6R: Life Technologies and Expression Analysis (LTEA) Assay for Interleukin 6 Receptor (IL6R) using HepaRG (AID 2283510);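 as to AC50: differentiated human HepaRG liver cells in serum-free induction medium; TaqMan qRT-PCR signal normalized to ACTB GAPDH and POLR2A housekeeping genes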
Method in brief: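 Readout is IL6R transcript level by TaqMan qRT-PCR, normalized to three housekeeping genes and fitted bidirectionally against 0.5% DMSO controls. Human HepaRG cells received chemicals for 48 h in serum-free induction medium, highest concentration 100 uM.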

[15] = read-out: Potassium channel subfamily K member 1 (KCNK1), KCNK1 (gene 3775); experiment: LTEA_HepaRG_KCNK1: Life Technologies and Expression Analysis (LTEA) Assay for Potassium channel subfamily K member 1 (KCNK1) using HepaRG (AID 2283511)
Method in brief: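 Gain or loss of KCNK1 mRNA is the read-out, quantified by qRT-PCR against three housekeeping genes after 48 h chemical treatment of human HepaRG liver cells. Concentrations ran from 100 uM downward in half-log steps, vehicle 0.5% DMSO.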

[16] = read-out: Keratin 19 (KRT19), KRT19 (gene 3880); experiment: LTEA_HepaRG_KRT19: Life Technologies and Expression Analysis (LTEA) Assay for Keratin 19 (KRT19) using HepaRG (AID 2283512)
Method in brief: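 Gene-expression endpoint in the human liver line HepaRG after 48 h exposure to up to 100 uM test chemical with 0.5% DMSO vehicle; KRT19 mRNA by qRT-PCR, analyzed bidirectionally versus DMSO.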

[17] = read-out: JUN Transcription Factor, JUN (gene 3725); experiment: LTEA_HepaRG_JUN: Life Technologies and Expression Analysis (LTEA) Assay for JUN Transcription Factor using HepaRG (AID 2283513)
Method in brief: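 Cells plated 48 h, medium switched to serum-free induction medium, then dosed 48 h (100 uM top, half-log dilutions, 0.5% DMSO). RNA isolated; JUN measured by qRT-PCR against three housekeeping genes; gain or loss fitted relative to DMSO.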

[18] = read-out: Lipase C (LIPC), LIPC (gene 3990); experiment: LTEA_HepaRG_LIPC: Life Technologies and Expression Analysis (LTEA) Assay for Lipase C (LIPC) using HepaRG (AID 2283514)
Method in brief: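 Read-out is LIPC transcript level by TaqMan qRT-PCR, normalized to three housekeeping genes, after 48 h chemical treatment of human HepaRG liver cells. Curves span eight concentrations topping at 100 uM; activity in either direction scored relative to 0.5% DMSO.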

[19] = read-out: Hypoxia-inducible factor 1-alpha (Homo sapiens) (UniProt Q16665); experiment: LTEA_HepaRG_HIF1A: Life Technologies and Expression Analysis (LTEA) Assay for Hypoxia-inducible factor 1 (HIF1A) Trancription factor using HepaRG (AID 2283503)
Method in brief: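 Differentiated HepaRG cells in serum-free induction medium exposed 48 h, in duplicate, to 8-point half-log series from 100 uM in 0.5% DMSO. HIF1A mRNA measured by TaqMan qRT-PCR, normalized to ACTB/GAPDH/POLR2A, fitted bidirectionally versus DMSO.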

Measured: AC50

Hypoxia-inducible factor 1-alpha (Homo sapiens), sequence (Q16665 whole entry, looked up): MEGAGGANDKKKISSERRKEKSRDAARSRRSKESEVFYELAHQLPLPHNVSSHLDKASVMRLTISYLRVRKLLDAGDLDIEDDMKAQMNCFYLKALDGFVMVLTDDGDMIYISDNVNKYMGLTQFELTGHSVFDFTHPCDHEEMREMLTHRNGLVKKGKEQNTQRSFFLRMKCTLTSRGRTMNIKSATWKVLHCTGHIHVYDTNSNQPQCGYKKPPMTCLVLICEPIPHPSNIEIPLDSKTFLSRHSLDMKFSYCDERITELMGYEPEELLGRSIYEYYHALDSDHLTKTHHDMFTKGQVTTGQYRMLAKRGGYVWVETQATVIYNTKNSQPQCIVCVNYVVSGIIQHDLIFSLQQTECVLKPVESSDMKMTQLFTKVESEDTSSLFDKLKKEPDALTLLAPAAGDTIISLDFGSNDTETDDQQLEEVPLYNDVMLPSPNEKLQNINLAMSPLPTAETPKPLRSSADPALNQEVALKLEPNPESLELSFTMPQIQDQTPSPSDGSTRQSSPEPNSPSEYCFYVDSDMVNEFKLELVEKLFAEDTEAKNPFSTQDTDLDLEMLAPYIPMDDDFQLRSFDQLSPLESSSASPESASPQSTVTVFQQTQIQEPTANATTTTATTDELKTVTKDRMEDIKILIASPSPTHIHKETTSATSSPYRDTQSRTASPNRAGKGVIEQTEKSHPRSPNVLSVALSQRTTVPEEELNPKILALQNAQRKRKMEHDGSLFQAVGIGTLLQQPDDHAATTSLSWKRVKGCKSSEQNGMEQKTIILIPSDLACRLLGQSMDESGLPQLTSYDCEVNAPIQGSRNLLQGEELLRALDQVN

C[C@]12CC[C@@H]3c4ccc(O)cc4CC[C@H]3[C@@H]1CC[C@H]2O
active: [1] 76 µM | [8] 12.5 µM | [9] 82.2 µM | [10] 50 µM | [18] 81.9 µM
not listed: [19]
inactive: all other assays above

CC/C(=C(/CC)c1ccc(O)cc1)c1ccc(O)cc1
inactive: [1] | [3] | [6] | [7] | [9] | [10] | [11] | [15] | [18]
active: [2] 84.8 µM | [4] 78.7 µM | [5] 71.7 µM | [8] 75.8 µM | [19] 85.7 µM | HGF (gene 3082) 23.6 µM | [12] 66.6 µM | [13] 93 µM | [14] 78.5 µM | [16] 9.92 µM | [17] 79.2 µM

O=C(O)c1ccccc1C(=O)OCc1ccccc1
active: [1] 23.4 µM | [5] 5.56 µM
inactive: all other assays above

O=c1ccc2ccccc2o1
inactive: all assays above
